Test results as given in PubChem BioAssay AID720504 (National Center for Advancing Translational Sciences (NCATS), 2013).
About 10,000 (2.8%) of roughly 360,000 compounds were called active. Roughly 4% stayed inconclusive and do not appear here. Calls come from the whole dose curve; as a rule, active = well fitted inhibition curve with a large enough effect; inconclusive = small, poorly fitted or top-dose-only effect; inactive = flat fitted curve, though single readings scatter. Many of the other results were omitted from the sample, so actives are more common in it than they were.

Biological target: Serine/threonine-protein kinase PLK1 (Homo sapiens) (UniProt P53350)
Test: qHTS for Inhibitors of PLK1-PDB (polo-like kinase 1 - polo-box domain): Primary Screen; note: nearly all actives have a fitted effect of over 65% in size; for max response, negative = inhibition: series mostly up to about 57 µM
Conditions: Plk1 PBD binding of FITC phosphopeptide, fluorescence polarization
Source text: The polo-like kinase 1 (Plk1) is a member of a conserved subfamily of serine / threonine protein kinases that plays a pivotal roles in cell proliferation. It has a C-terminal non-catalytic region called the polo-box domain (PBD) that plays a crucial role in the subcellular localization of the Plk1. […] Furthermore, depletion of the overexpressed Plk1 by RNAi efficiently induces apoptotic cell death in cancer and reduces tumor growth in mouse xenograft models. Thus, targeting Plk1 is an appealing strategy for anti-cancer therapy. Therefore, this project aimed to screen the Molecular Libraries Small Molecule Repository (MLSMR) using a novel approach to find inhibitors that target the Plk1 PBD instead of the conventional N-terminal catalytic domain. This project employed a fluorescence polarization (FP) assay using a FITC-conjugated phospho-9-mer (p-9-mer) peptide and purified human Plk1 PBD protein. The identified small molecule inhibitors of Plk1 PBD can then further be developed into useful tools for biomedical and clinical research that complements or replaces current relevant disease therapy. NIH Chemical Genomics Center [NCGC] NIH Molecular Libraries Probe Centers Network [MLPCN] MLPCN Grant: MH100728 Assay Submitter (PI): Kyung Lee, NCI
Four microliter of 25 nM FITC-p-9-mer + 60 nM Plk1 PBD in buffer solution (final concentrations 25 nM and 60 nM respectively) or 4 uL of 25 nM FITC-p-9-mer (final concentration 25 nM) in buffer will be dispensed into a 1,536 Greiner medium-binding black solid plate. Small molecules at final concentrations of 18 nM to 57 uM and positive control phospho-9-mer (sequence: Ac-PPLHSpTAI-NH2) at final concentrations 26 nM to 57 uM and phospho-13-mer (sequence: Ac-[…]pTAI-NH2) at final concentrations of 1 nM to 2.3 uM will be pin-transferred (23 nL) to the plate via a Kalypsys pin-tool robotics equipped with a 1,536-pin array. The reaction plate will be centrifuged for 1 min at 1000 rpm and incubated at room temperature for 10 min. The FITC fluorescence signals will be read using the PerkinElmer ViewLux plate reader at 480 / 20 nm excitation and 540 / 20 nm S and P polarization emission wavelengths. Reagent bottles will be kept submerged into 4 °C recirculating chiller bath and all liquid lines will be covered with aluminum foil to minimize degradation. Library plates will be screened starting from the lowest to the highest concentrations to minimize compound carryover. Vehicle only plates, with DMSO being pin-transferred instead of compound solutions, will be included regularly throughout the screen to record any systematic shifts in assay signal.
% is set by controls: 0 for no effect and ±100 for the full control effect; potency is the fitted concentration of half-maximal effect.

Sequence of Serine/threonine-protein kinase PLK1 (Homo sapiens) (P53350 whole entry, looked up, the tested form may be a part): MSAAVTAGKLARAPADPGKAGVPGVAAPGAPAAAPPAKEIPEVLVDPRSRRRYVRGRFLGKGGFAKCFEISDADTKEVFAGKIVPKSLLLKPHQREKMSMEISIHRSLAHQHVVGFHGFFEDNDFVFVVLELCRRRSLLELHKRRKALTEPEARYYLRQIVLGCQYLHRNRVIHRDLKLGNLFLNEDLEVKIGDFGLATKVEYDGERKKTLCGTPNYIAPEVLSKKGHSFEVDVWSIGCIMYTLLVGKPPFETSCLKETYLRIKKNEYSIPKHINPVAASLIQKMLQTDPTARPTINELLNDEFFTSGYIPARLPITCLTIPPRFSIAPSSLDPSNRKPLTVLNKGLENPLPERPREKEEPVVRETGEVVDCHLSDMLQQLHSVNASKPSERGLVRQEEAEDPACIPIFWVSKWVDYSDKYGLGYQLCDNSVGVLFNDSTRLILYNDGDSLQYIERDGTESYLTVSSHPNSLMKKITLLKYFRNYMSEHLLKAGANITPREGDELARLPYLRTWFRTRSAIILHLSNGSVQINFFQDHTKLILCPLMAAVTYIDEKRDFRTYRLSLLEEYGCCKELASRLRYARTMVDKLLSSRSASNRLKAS

Compound | Potency | max response, negative = inhibition
O=C(/C=C/[C@H]1O[C@@H](n2cnc3c(NC(=O)c4ccccc4)ncnc32)[C@H](O)[C@@H]1O)NCc1ccccc1 | – | -4.8% (inactive)
CN(C)C(=O)c1cccc(-c2cnc3sc(NCc4ccc5c(c4)OCO5)nn23)c1 | – | -3.28% (inactive)
C[C@H]1CN([C@@H](C)CO)C(=O)c2cc(-c3ccccc3F)cnc2O[C@H]1CN(C)C(=O)C1CCOCC1 | – | -20.8% (inactive)
N#Cc1c(-c2cccs2)nc(SCC(=O)c2ccc(Br)cc2)[nH]c1=O | 26.7 µM (active) | –
COC(=O)C1(C(=O)OC)C/C=C\CN(S(=O)(=O)c2ccccc2[N+](=O)[O-])CCC1 | – | 3.46% (inactive)
O=C(O)CC1=C(Nc2ccccc2)C(=O)N(c2ccccc2)C1c1ccc(Cl)cc1 (stereo not given) | – | -11.1% (inactive)
COC(=O)c1ccc(COC(=O)c2c(C)nn(Cc3ccccc3Cl)c2Cl)o1 | – | -10.8% (inactive)
Cc1cccc(N2C(=O)SC(N(CC(=O)O)c3cccc(C)c3)C2=O)c1 (stereo not given) | – | -27.2% (inactive)
COc1ccc(S(=O)(=O)NC(=O)C2(C)CCN2C(=O)c2ccccc2CCc2ccccc2)cc1 (stereo not given) | – | -9.6% (inactive)
Nc1nc2c(Br)ccc(Br)c2cc1C(=O)NCCc1ccccc1 | – | -9.21% (inactive)
CC(C)Oc1cc(F)ccc1-c1cc(C(=O)Nc2cccc(Cl)c2)[nH]n1 | – | -2.39% (inactive)
COc1ccccc1OCCOc1ccc(/C=C2\C(=N)N3N=C(C)SC3=NC2=O)cc1 | – | -15.8% (inactive)
CC(C)(C)NS(=O)(=O)c1ccc(NC(=O)NC2CCCCC2)cc1 | – | -9.85% (inactive)
CCCCCC(O)(CCN1CCCCC1)c1ccccc1 (stereo not given) | – | -0.139% (inactive)
CCCCn1nnnc1C(c1cc2ccccc2o1)N(C)Cc1ccc(Cl)c(Cl)c1 (stereo not given) | – | 5.97% (inactive)
COC(=O)c1ccc2nc(-c3ccccc3)c(Cc3ccc(OC)cc3C)n2c1 | – | -8.32% (inactive)
CC(C)(C)N1C(=O)c2c(C(=O)OCc3ccccc3)[nH]c(-c3ccccc3)c2C1=O | – | -11.2% (inactive)
COc1ccccc1-n1cn[nH]c1=S | – | -29.4% (inactive)
O=C(/C=C/c1cc2c(cc1Br)OCO2)NCc1ccc(Cl)cc1 | – | -5.95% (inactive)
COc1ccccc1CNC(=O)c1ccc(CS(=O)(=O)c2ccccc2)o1 | – | -4.65% (inactive)
COc1ccc(C(=O)NCC(=O)N/N=C/c2cccnc2)cc1 | – | -5.97% (inactive)
COc1ccc(OCc2n[nH]c(=S)n2N)cc1 | 3.77 µM (active) | –

Compound | Potency | max response, negative = inhibition
CCC(=O)N1CCC(C)(C(=O)Nc2cc(OC)c(OC)c(OC)c2)C1 (stereo not given) | – | 4.76% (inactive)
COc1ccc(NC(=O)/C(C#N)=C\c2cc(OC)c(OCc3ccc(C(=O)O)cc3)cc2Br)cc1 | 10.6 µM (active) | –
C=CCC[C@H](CCCCC)OC(=O)/C=C/[C@H](O)[C@@H](O)C[C@@H](O)CC=C | – | -13.7% (inactive)
COc1cc(CCN=Cc2ccccc2O)c([N+](=O)[O-])cc1OC | – | -15.3% (inactive)
O=c1cc(CO)oc(C(Nc2cccc(C(F)(F)F)c2)c2ccccn2)c1O (stereo not given) | 26.7 µM (active) | –
O=C(NC1CCCC1)C1c2ccccc2OCC(=O)N1Cc1ccccc1 (stereo not given) | – | -5.56% (inactive)
O=C(Nc1ccc(N2CCCC2=O)cc1)c1cncc(Br)c1 | – | 6.3% (inactive)
CC(=O)OC[C@@H]1CN(Cc2ccccc2)C[C@H](n2cnc3c(NCc4ccco4)ncnc32)O1 | – | 1.29% (inactive)
C[C@H](CO)N1C[C@H](C)[C@@H](CN(C)C(=O)c2cnccn2)Oc2ncc(Br)cc2C1=O | – | -5.95% (inactive)
NC(=O)C1(N2CCCCC2)CCN(C(=S)Nc2ccc(Cl)cc2)CC1 | – | 1.24% (inactive)
CC(=O)Nc1nc(N(C)C)nc(N(C)C)n1 | – | 6.17% (inactive)
COc1ccc(S(=O)(=O)N2CCCCC2)cc1C(=O)NC1CCS(=O)(=O)C1 (stereo not given) | – | 5.08% (inactive)
Cc1cccc(N(CC(=O)N2CCCC2)S(C)(=O)=O)c1C | – | -8.37% (inactive)
COc1ccc(CNC(=O)COC(=O)c2c(C)nn(-c3ccccc3)c2C)cc1OC | – | -2.1% (inactive)
CN(C)c1nc(=Nc2cccc(Cl)c2)ss1 | 6.7 µM (active) | –
O=C(CN1CCOCC1)Nc1cccc([N+](=O)[O-])c1 | – | -23.6% (inactive)
O=C(CCN1CCN(c2ccccc2)CC1)NNC(=S)Nc1ccccc1 | – | 2.64% (inactive)
COc1ccc(-c2csc(Nc3cccc(C)n3)n2)cc1OC | – | 8.19% (inactive)
CCCCCc1c(Cc2ccccc2)ncn1CCc1ccccc1OC | – | -12.9% (inactive)
COC(=O)c1ccc2nc(C3CCCCC3)c(Cc3cccc(F)c3)n2c1 | – | -6.81% (inactive)
CCNC(=O)C1(C)CCCN(Cc2noc(-c3ccccc3OC)n2)C1 (stereo not given) | – | -4.99% (inactive)
COc1ccc(OC)c(CN2C(=O)CCC2(C)c2nnnn2Cc2ccccc2)c1 (stereo not given) | – | -0.666% (inactive)

Compound | Potency | max response, negative = inhibition
O=C(Nc1ccc2c(c1)CCC2)c1cccc(S(=O)(=O)Nc2ccccc2Cl)c1 | – | -7.42% (inactive)
Cc1cn(C2OC[C@@H](O)[C@@H]2CO)c(=O)[nH]c1=O (stereo not given in full) | – | -5.18% (inactive)
COC(=O)C1=CN(C)C=C(C(=O)OC)C1c1ccc(Cl)cc1Cl | – | 2.45% (inactive)
Cc1cc(C(=O)OCC(=O)Nc2nccs2)c2ccccc2n1 | 3.36 µM (active) | –
O=C(CC[C@H]1O[C@@H](n2ccc(=O)[nH]c2=O)[C@H](O)[C@@H]1O)N[C@H](Cc1ccccc1)C(=O)NCc1ccco1 | – | -11.9% (inactive)
O=C(c1cc(C2CCCCN2S(=O)(=O)c2ccccc2)on1)N1CCOCC1 (stereo not given) | – | 3.83% (inactive)
CCOc1ccc2c(c1)c(=O)c(S(=O)(=O)c1ccc(C)cc1)cn2CC | 26.7 µM (active) | –
C=CCn1cnc2scc(-c3ccccc3)c2c1=O | – | -4% (inactive)
Cc1nn(Cc2ccccc2)c(Cl)c1C(=O)OC1CCOC1=O (stereo not given) | 21.2 µM (active) | –
Cc1cccc(N2C(=O)c3ccc(C(=O)Nc4cccc(C(=O)O)c4)cc3C2=O)c1 | – | 2.25% (inactive)
O=C(Oc1ccc(C(=S)N2CCOCC2)cc1)c1ccc(F)cc1 | 21.2 µM (active) | –
CCc1nc2ccc(C(=O)NC3CCN(Cc4ccccc4)CC3)cn2c1N(C)CCN1CCOCC1 | – | -5.14% (inactive)
COc1ccc(CCNC(=O)Nc2ccc3c(c2)c(=O)n(C)n3C)cc1OC | – | -18.9% (inactive)
O=C(CSc1nnc(-c2ccccn2)n1-c1ccccc1)Nc1ccc2c(c1)OCO2 | – | -6.44% (inactive)
O=C(Nc1ccccc1-c1ccccc1)c1ccccc1[N+](=O)[O-] | – | -3.58% (inactive)
O=C(OC1CC2CC1[C@H]1CCCCN1C2=O)N1CCOCC1 (stereo not given in full) | – | -1.86% (inactive)
CC(C)Sc1nnc([C@H](Cc2ccccc2)NC(=O)OC(C)(C)C)o1 | 23.8 µM (active) | –
CCc1ccc(-n2c(=S)sc3c(=O)n(-c4ccccc4OC)c(=S)[nH]c32)cc1 | 11.9 µM (active) | –
CS(=O)(=O)c1ccc(Cl)c(NC(=O)Nc2ccccc2)c1 | 23.8 µM (active) | –
Cc1cccnc1C(NC(=O)C1CCN(Cc2ccc(Cl)c(Cl)c2)CC1)c1ccc(Cl)cc1 (stereo not given) | – | -6.41% (inactive)
COC(=O)c1ccccc1SC1CC(=O)N(c2cccc(C)c2)C1=O (stereo not given) | – | -24.8% (inactive)
Fc1ccc(COc2ccc(-c3nnco3)cc2)cc1 | – | 2.81% (inactive)

Compound | Potency | max response, negative = inhibition
CCCCN1C(=O)C(CC(=O)NCc2cccs2)CC(C(=O)N2CCCCCC2)=C1C (stereo not given) | – | -3.48% (inactive)
CCc1n[nH]c(=S)n1/N=C/c1c[nH]c2ccc(Br)cc12 | 33.6 µM (active) | –
COc1ccc(Cl)cc1-c1cc(C(=O)Nc2cc(OC)c(OC)c(OC)c2)[nH]n1 | – | -0.229% (inactive)
CCn1c(=S)[nH]c2cc(S(=O)(=O)N3CCOCC3)ccc21 | 29.9 µM (active) | –
Cc1nc(C(F)(F)F)ccc1C(=O)N1CCC1(C)C(=O)NS(=O)(=O)c1ccc(F)cc1F (stereo not given) | – | 1.72% (inactive)
COc1cccc(CNc2nc3cc(-c4csc5ccccc45)sc3c(=O)n2C)c1 | – | -2.77% (inactive)
Cc1cc(C)c(NC(=O)CN2CCCCCC2)c(C)c1 | – | -2.23% (inactive)
CCC(Oc1ccccc1)C(=O)NCc1cccnc1 (stereo not given) | 18.9 µM (active) | –
c1ccc(-c2cc3c(NCC4COc5ccccc5O4)ncnc3s2)cc1 (stereo not given) | – | -4.18% (inactive)
COc1ccc(C(=O)CSc2nccc(=O)[nH]2)cc1 | – | -2.62% (inactive)
Cc1ccc(F)c(S(=O)(=O)NC(=O)C2(C)CCN2C(=O)CCc2cccs2)c1 (stereo not given) | – | -3.35% (inactive)
O=C(CCCN1CCc2[nH]c3ccc(F)cc3c2C1)c1ccc(F)cc1 | – | -6.15% (inactive)
COC(=O)[C@@]12C[C@@H](CC(=O)NCCCCc3ccccc3)C(=O)N(Cc3ccccc3)C1=CCC(C)(C)C2 | – | -7.29% (inactive)
Cc1ccc(Cl)c(OCC(=O)NN2CCN(C)CC2)c1 | 23.8 µM (active) | –
CN(C)c1nc(NN)nc(Nc2ccc(F)cc2)n1 | – | 4.54% (inactive)
O=C(CSc1ccccc1)Nc1cccc(S(=O)(=O)N2CCOCC2)c1 | 23.8 µM (active) | –
CN(C)CCCOc1ccc(-c2ccc3nccn3c2)cn1 | – | -0.941% (inactive)
CC(C)N1C(=O)c2ccccc2NC(=O)C1C(=O)NCc1cccs1 (stereo not given) | – | -1.29% (inactive)
O=C(Cc1ccc(Br)cc1)N1CCN(c2ccccn2)CC1 | 29.9 µM (active) | –
